In PubChem BioAssay (NCATS):
Results filed as inconclusive are left out. Calls of active or inactive are those of the source. Calls follow the shape of the dose curve; as a rule, active = well fitted inhibition curve with a large enough effect; inconclusive = small, poorly fitted or top-dose-only effect; inactive = flat fitted curve, though single readings scatter.

Test system: HaCat
Assay: Cytotoxic Profiling of Annotated Libraries Using Quantitative High-Throughput Screening (AID 1296008); also: nearly all actives have a fitted effect of over 60% in size
Conditions: Five cell lines viability, CellTiter-Glo ATP luminescence, 48-72 h; max response: active compounds read low
How it was run: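 Cytotoxicity was measured as CellTiter-Glo ATP luminescence, read after 10 min at room temperature. Compound treatment of the cells lasted 48 or 72 hr at 37 degrees Celsius in a qHTS format.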
% is scaled to controls: 0 for no effect and ±100 for the full control effect.

Row | SMILES | outcome | max response
1 | N=C(N)c1ccc(OCCCOc2ccc(C(=N)N)cc2)cc1 | inactive | 
2 | O=C(OCC(COC(=O)c1cccnc1)(COC(=O)c1cccnc1)COC(=O)c1cccnc1)c1cccnc1 | inactive | 
3 | O=C(O)c1ccccc1Nc1cc(Cl)ccc1C(=O)O | inactive | 
4 | CCO[C@H](Cc1ccc(OCCc2ccc(OS(C)(=O)=O)cc2)cc1)C(=O)O | inactive | 
5 | C=CC[N+]1([C@H]2C[C@H]3[C@@H]4CC[C@H]5C[C@H](OC(C)=O)[C@@H](N6CCCCC6)C[C@]5(C)[C@H]4CC[C@]3(C)[C@H]2OC(=O)CC)CCCCC1 |  | 4.73% (inactive)
6 | CC(CCc1ccc2c(c1)OCO2)NN (stereo unspecified) |  | 2.43% (inactive)
7 | C[C@@]12CCC[C@H]1[C@@H]1CC[C@H]3C[C@@H](O)CC[C@]3(C)[C@H]1CC2 |  | 2.53% (inactive)
8 | Nc1c[n+](N2CCOCC2)no1 |  | -23.5% (inactive)
9 | CC(C(=O)O)c1ccc(/C=C2\CCCCC2=O)cc1 (stereo unspecified) | inactive | 
10 | O=C(CCCCC(=O)Nc1c(I)cc(I)c(C(=O)O)c1I)Nc1c(I)cc(I)c(C(=O)O)c1I |  | 4.99% (inactive)
11 | NC(=O)COCCN1CCN(C(c2ccccc2)c2ccc(Cl)cc2)CC1 (stereo unspecified) |  | -16.4% (inactive)
12 | C1=CC2C3C=CC(C3)C2C1 (stereo unspecified) |  | -9.73% (inactive)
13 | CCOC(=O)OCC/C(SC(=O)OCC)=C(\C)N(C=O)Cc1cnc(C)nc1N |  | -10.8% (inactive)
14 | COc1cc(NS(=O)(=O)c2ccc(N)cc2)nc(C)n1 |  | -7.5% (inactive)
15 | CCC(C(=O)NC(=O)NC(C)=O)c1ccccc1 (stereo unspecified) | inactive | 
16 | O=P(O)(O)OCC(O)CO (stereo unspecified) |  | 0.361% (inactive)
